Among the data in PubChem BioAssay (NCI) are growth values, retold here.

Structures are written as SMILES. This is part of a sample that, as a whole, favours compounds with a hit. Of some 83,000 tested, about 20% had one in any assay.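 For each line, cells grew in 96-well plates with the test compound present at a single concentration for 48 hours.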 Values without a mark were called inactive. Activity calls are given as the source filed them. Rule for the calls: active = growth percent below 10; inactive = the rest.

Test systems include HCT-15 colon; HT29 colon; SNB-75 CNS; SNB-19 CNS; U251 CNS; PC-3 prostate; SK-MEL-5 melanoma; UACC-62 melanoma; LOX IMVI melanoma; SK-MEL-28 melanoma; SK-MEL-2 melanoma; EKVX NSCLC; SN12C renal; UO-31 renal; TK-10 renal; ACHN renal; CAKI-1 renal; A498 renal; CCRF-CEM leukemia; MOLT-4 leukemia.
What all share (test): NCI-60 one-dose screen, 48 h (100 = growth as untreated, 0 = no growth, -100 = all killed)
Holding throughout (conditions): 10 µM unless noted

Consider `Cc1nnc(-n2c(O)cc(=O)n(-c3ccccc3)c2=S)nc1/C=C/c1ccc(N(C)C)cc1`, for which the growth was 28.9% with HCT-15 colon; 24.3% in the assay with HT29 colon; 17.3% in the assay on SNB-75 CNS; 59.8% in the assay on SNB-19 CNS; 53.7% in the assay with U251 CNS; 67.1% in the assay on PC-3 prostate. Moreover, the growth in the assay on SK-MEL-5 melanoma is 60.6%; in the assay with UACC-62 melanoma, 11.7%; in the assay on LOX IMVI melanoma, 18.8%; with SK-MEL-28 melanoma it was 58.6%; in the assay on SK-MEL-2 melanoma, 55.2%; in the assay on EKVX NSCLC, 66.7%. For the same compound, the growth in the assay on SN12C renal is 65.3%; in the assay with UO-31 renal it was 17.1%; in the assay with TK-10 renal, 28.1%; in the assay on ACHN renal it was 62%; in the assay with CAKI-1 renal it was 23.4%; in the assay on A498 renal, 52.1%. Besides, the growth with CCRF-CEM leukemia was 52.5%; in the assay on MOLT-4 leukemia, 56.1%.

Turning to `CCN(CC)CCCN1C(=O)c2c(c(C)c3c(oc4cc(O)ccc43)c2C)C1=O`, the growth in the assay on HCT-15 colon is -79.2% (active); in the assay on HT29 colon, -61.8% (active); in the assay on SNB-75 CNS it was 124%; in the assay with SNB-19 CNS, -82.8% (active); with U251 CNS, -88.8% (active); in the assay with PC-3 prostate it was -67.5% (active). In addition, the growth in the assay on SK-MEL-5 melanoma was -97.7% (active); with UACC-62 melanoma it was 95.2%; in the assay with LOX IMVI melanoma, -93.5% (active); in the assay with SK-MEL-28 melanoma, -85.1% (active); in the assay on SK-MEL-2 melanoma, 98%; in the assay on EKVX NSCLC, 108%. Further, the growth is -75% (active) in the assay with SN12C renal; 90.8% in the assay with UO-31 renal; 112% with TK-10 renal; 51.5% with ACHN renal; -81% (active) with CAKI-1 renal; 104% in the assay with A498 renal. The growth in the assay with CCRF-CEM leukemia is -6.12% (active); in the assay on MOLT-4 leukemia, -5.26% (active).

As for `COc1cc(-c2nc3cc(Cl)c(Cl)cc3[nH]2)ccc1OCC(=O)N=Nc1c(O)[nH]c2ccc([N+](=O)[O-])cc12`, the growth with HCT-15 colon is 103%; in the assay on HT29 colon, 110%; with SNB-75 CNS, 92.7%; in the assay with SNB-19 CNS, 43.9%; in the assay on U251 CNS, 22%; in the assay on PC-3 prostate, 56.5%. For the same compound, the growth is 85.1% in the assay with SK-MEL-5 melanoma; 95.2% in the assay on UACC-62 melanoma; 78.7% in the assay on LOX IMVI melanoma; 82% in the assay on SK-MEL-28 melanoma; 102% in the assay with SK-MEL-2 melanoma; 96.2% in the assay on EKVX NSCLC. Besides, the growth was 81.2% with SN12C renal; 91.1% with UO-31 renal; 124% in the assay with TK-10 renal; 104% in the assay on ACHN renal; 97.2% in the assay on CAKI-1 renal; 109% with A498 renal. In addition, the growth was 21.6% in the assay with CCRF-CEM leukemia and 74.2% in the assay on MOLT-4 leukemia.

Consider `CCc1ccc(Oc2cn[nH]c2-c2ccc(OCCc3ccc(F)cc3)cc2O)cc1`, for which the growth in the assay with HCT-15 colon is 74.3%; with HT29 colon, 42.4%; in the assay on SNB-75 CNS, 79%; in the assay with SNB-19 CNS, 108%; in the assay with U251 CNS, 53.5%; with PC-3 prostate, 72.2%. In addition, the growth is 97.5% in the assay with SK-MEL-5 melanoma; 88.6% with UACC-62 melanoma; 86.8% in the assay on LOX IMVI melanoma; 87.3% with SK-MEL-28 melanoma; 90.1% in the assay on SK-MEL-2 melanoma; 87.9% in the assay with EKVX NSCLC. The growth was 95.3% with SN12C renal; 81.7% in the assay with UO-31 renal; 66.8% with TK-10 renal; 94% with ACHN renal; 100% with CAKI-1 renal; 105% in the assay with A498 renal. Besides, the growth in the assay on CCRF-CEM leukemia was 95.6%; in the assay with MOLT-4 leukemia it was 84.4%.

Take `COc1ccc(C(=O)Nc2ncc(Cc3ccc(F)cc3)s2)cc1`: the growth in the assay on HCT-15 colon is 11.5%; in the assay with HT29 colon, 9.92% (active); in the assay with SNB-75 CNS, 23.9%; in the assay on SNB-19 CNS it was 31.2%; in the assay with U251 CNS it was 28.6%; in the assay on PC-3 prostate, 27.6%. The growth in the assay with SK-MEL-5 melanoma was -4.84% (active); in the assay on UACC-62 melanoma, 30.1%; in the assay on LOX IMVI melanoma, 20%; in the assay with SK-MEL-28 melanoma, 48.7%; with SK-MEL-2 melanoma, 30.7%; in the assay with EKVX NSCLC, 38.4%. For the same compound, the growth in the assay on SN12C renal is 25.1%; in the assay on UO-31 renal, 39.8%; with TK-10 renal, 63.7%; with ACHN renal, 28.3%; with CAKI-1 renal it was 22.3%; in the assay with A498 renal, -12.4% (active). Also, the growth with CCRF-CEM leukemia was 12.3%; in the assay with MOLT-4 leukemia it was 14.8%.

As to `O=Nc1c(-c2c(O)[nH]c3ncccc23)[nH]c2ccccc12`, the growth was 33.9% in the assay with HCT-15 colon; 102% in the assay with HT29 colon; 31.2% in the assay with SNB-75 CNS; 96.4% with SNB-19 CNS; 67.3% with U251 CNS; 67.7% in the assay with PC-3 prostate. Moreover, the growth with SK-MEL-5 melanoma was 72.3%; in the assay on UACC-62 melanoma, 56.7%; in the assay with LOX IMVI melanoma, 44.5%; with SK-MEL-28 melanoma, 75.3%; in the assay with SK-MEL-2 melanoma, 14.7%; with EKVX NSCLC, 35.5%. The growth was 72.8% in the assay with SN12C renal; 10.6% in the assay on UO-31 renal; 40.3% with TK-10 renal; 22.6% in the assay with ACHN renal; 12.4% with CAKI-1 renal; -11.7% (active) in the assay on A498 renal. The values for the growth in the assay with CCRF-CEM leukemia and in the assay on MOLT-4 leukemia were 64.8% and 40.8%, respectively.

Take `O=C(NNC(=O)c1ccc(-n2cc(-c3ccccc3)nn2)cc1)Nc1ccccc1`: the growth in the assay on HCT-15 colon is 103%; in the assay with HT29 colon, 118%; with SNB-75 CNS, 97.2%; with SNB-19 CNS, 90.1%; with U251 CNS, 96.5%; with PC-3 prostate, 99.8%. Also, the growth was 100% in the assay on SK-MEL-5 melanoma; 97.9% with UACC-62 melanoma; 97.1% in the assay with LOX IMVI melanoma; 109% in the assay with SK-MEL-28 melanoma; 110% in the assay with SK-MEL-2 melanoma; 108% with EKVX NSCLC. Moreover, the growth with SN12C renal is 97.7%; in the assay with UO-31 renal it was 92.2%; in the assay on TK-10 renal it was 109%; in the assay with ACHN renal, 101%; with CAKI-1 renal, 91.8%; in the assay on A498 renal it was 105%. The growth with CCRF-CEM leukemia is 102%; in the assay on MOLT-4 leukemia, 107%.

In the case of `Cc1nc(-c2ccccc2)cc2c(O)c(C(=O)NN)[nH]c(=O)c12`, the growth was 107% in the assay on HCT-15 colon; 114% in the assay on HT29 colon; 104% in the assay with SNB-75 CNS; 106% in the assay on SNB-19 CNS; 106% with U251 CNS; 67.3% with PC-3 prostate. Also, the growth in the assay with SK-MEL-5 melanoma was 100%; with UACC-62 melanoma, 98.6%; with LOX IMVI melanoma, 107%; in the assay on SK-MEL-28 melanoma, 111%; in the assay on SK-MEL-2 melanoma, 93.3%; in the assay with EKVX NSCLC, 111%. The growth in the assay with SN12C renal was 90.9%; in the assay with UO-31 renal it was 97.4%; in the assay with TK-10 renal, 161%; with ACHN renal, 109%; in the assay on CAKI-1 renal it was 114%; in the assay with A498 renal it was 100%. The growth is 95.1% with CCRF-CEM leukemia and 102% in the assay with MOLT-4 leukemia.
